Compound activity (PubChem BioAssay)
Sfp PPTase inh – Sfp phosphopantetheinyl transferase inhibition | Q9F4F7 | Biochemical Sfp PPTase activity, qHTS | Potency, µM, hits mostly inhibitors | 310,000 compounds, 3.5% hits | AID 1490;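 also: the enzyme is Sfp with the accession as filed and its product quenches rhodamine fluorescence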
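With Hepes-Na pH 7.6 buffer containing 10 mM MgCl2, Sfp (15 nM) modified BHQ-2-YbbR (12.5 uM) using rhodamine-CoA (5 uM). Two reads 30 minutes apart at 525/598 nm yielded each well's rate.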
TDP1 block – inhibitors of human tyrosyl-DNA phosphodiesterase TDP1. Q9NUW8. recombinant TDP1, AlphaScreen DNA substrate cleavage. Potency, µM (highest dose often 130 µM), most hits filed as inhibitors. 350,000 compounds, 0.28% hits. AID 485290; also: nearly all actives have a fitted effect of over 40% in size
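Tdp1 1 nM final; 15 min RT w/ cpd; substrate 15 nM, 5 min; beads 10 ug/ml, 10 min; AlphaScreen read. Neg ctrl: no enzyme.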
HP1b chromo inh – inhibitors of HP1-beta chromodomain binding to methylated histone tails | AID 540317 | P83916 | Potency, µM (titrated, usually from 114 µM), most hits filed as inhibitors | 390,000 compounds, 0.56% hits | AlphaScreen HP1-beta / biotin-H3K9me3 peptide binding; also: nearly all actives have a fitted effect of over 70% in size
Target sequence (P83916 whole entry, looked up): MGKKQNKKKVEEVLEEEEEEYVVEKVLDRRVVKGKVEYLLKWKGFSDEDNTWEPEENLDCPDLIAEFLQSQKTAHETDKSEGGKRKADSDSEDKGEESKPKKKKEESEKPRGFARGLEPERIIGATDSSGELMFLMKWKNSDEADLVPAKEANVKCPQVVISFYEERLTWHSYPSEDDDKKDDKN
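Compound inhibition of the preformed complex between 50 nM HP1-beta and 50 nM biotinylated H3K9me3 peptide was read by AlphaScreen. Buffer was PBS pH 7.4 with 0.01% Tween-20. Incubations ran 30 min at room temperature, with 10 ug/mL donor/acceptor beads.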
JMJD2A Tudor inh – JMJD2A Tudor domain (human) inhibition. AlphaScreen JMJD2A-Tudor / H3K4me3 peptide binding. Potency, µM (doses to about 114 µM), hits mostly inhibitors. 390,000 compounds, 4.4% hits. AID 504339; also: nearly all actives have a fitted effect of over 50% in size
BAZ2B block – BAZ2B (human) inhibition; Q9UIF8; AlphaScreen BAZ2B-H3K14Ac peptide displacement; Potency, µM (titrated, usually from 114 µM), most hits filed as inhibitors; 360,000 compounds, 4.4% hits; AID 504333; also: nearly all actives have a fitted effect of over 60% in size
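BAZ2B 50 nM plus b-H3(5-23)K14Ac 50 nM, PBS pH 7.4/0.01% Tween-20, 30 min RT; compound added (max 110 uM), 30 min RT; streptavidin donor/Ni-chelate acceptor beads 10 ug/mL final, 20 min dark; AlphaScreen read.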
G9a block – inhibitors of human histone lysine methyltransferase G9a | Potency, µM (series often up to 102 µM), most hits filed as inhibitors | 350,000 compounds, 8.8% hits | G9a H3K9 monomethylation, AlphaScreen, 2 h | Q96KQ7; also: nearly all actives have a fitted effect of over 75% in size
Target sequence (Q96KQ7 913-1193 limits assumed): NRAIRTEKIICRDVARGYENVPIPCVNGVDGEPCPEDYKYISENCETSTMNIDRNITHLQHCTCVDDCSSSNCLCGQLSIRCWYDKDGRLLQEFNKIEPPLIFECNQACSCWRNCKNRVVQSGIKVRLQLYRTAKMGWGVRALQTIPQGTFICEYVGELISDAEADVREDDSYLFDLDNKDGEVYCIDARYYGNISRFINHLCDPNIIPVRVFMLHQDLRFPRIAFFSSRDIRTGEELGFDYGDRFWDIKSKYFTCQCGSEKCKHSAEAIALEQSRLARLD
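Chemiluminescent proximity detection of H3K9 monomethylation, read after 10 min bead incubation in the dark. Reaction: 20 nM G9a, 500 nM biotin-H3K9 peptide, 20 uM SAM cofactor, 2 h, room temperature, following 15 min enzyme-compound preincubation.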
A number is an active result; – = inactive; ? = inconclusive; · = no result given; ! = not active in a repeat; [ ] = dose if it differs, or a comment. Compounds with a hit are over-represented: about 12% of the library has one in this group of screens. Calls follow the shape of the dose curve; as a rule, active = well fitted curve in the direction sought with a large enough effect; inconclusive = small, poorly fitted or top-dose-only effect, or another doubt; inactive = no such curve, though single readings can be large; an effect the other way counts as inactive or inconclusive.

SMILES	Sfp PPTase inh	TDP1 block	HP1b chromo inh	JMJD2A Tudor inh	BAZ2B block	G9a block
CC1CCN(CCCN2C(=O)C3C(C(=O)Nc4ccc(Cl)cc4)C4C=CC3(O4)C2C(=O)NC2CCCCC2)CC1 (stereo not given)	–	–	–	–	–	39.8µM
CC(C)CNC(=S)N(CCN(C)C)Cc1cc2cc3c(cc2[nH]c1=O)OCO3	–	·	–	–	–	–
CCOc1ccc(CCNC(=O)c2cnccn2)cc1OCC	–	–	–	–	–	–
COc1ccc2oc(=O)c(/C(C)=N/Nc3nc(-c4cc(C)ccc4C)cs3)cc2c1	–	–	–	–	–	?
CC(=O)N1CC=CC1(CC(C)C)C(=O)NCc1ccc(C)o1 (stereo not given)	45µM	–	·	·	·	·
COCCN(C(=O)CSc1nnc(-c2ccco2)n1C)c1c(N)n(CC(C)C)c(=O)[nH]c1=O	·	–	–	–	–	–[12.7 µM]
Cc1ccccc1NC(=S)NC(NC(=O)c1ccco1)C(Cl)(Cl)Cl (stereo not given)	–	–	–	–	–	?
CCOc1ccc(C2(C)CC(=O)N(C)C2=O)cc1 (stereo not given)	–	–	–	–	–	–
Cc1c(O)nc(SCC(=O)Nc2nccs2)n(-c2ccccc2F)c1=O	–	–	–	–	–	–
COc1ccc(-c2nc(-c3ccc(Br)cc3)no2)c(OC)c1	–	–	–	–	–	–
CN(C)[C@H]1C(=O)C(C(=O)NCN2CCCC2)=C(O)[C@]2(O)C(=O)C3=C(O)c4c(O)cccc4[C@](C)(O)[C@H]3C[C@H]12	?	0.199µM	·	·	·	1.58µM
Cc1cc(C)cc(N2CN=c3s/c(=C\c4ccco4)c(=O)n3C2)c1	–	–	–	–	?	–
O=C1CCCCCN1CP(=O)(O)CN1CCCCCC1=O	–	·	–	–	–	50µM
CCn1c(N)c(C(=O)NCC2CCCO2)sc1=S (stereo not given)	18µM	–	11µM	?	79µM	–[12.7 µM]
CCOC(=O)c1c(NC(=O)Nc2ccccc2)sc(C)c1C	–	–	–	–	–	39.8µM
Cc1ccc(NC(=O)Cc2nn(C)c(=O)c3ccccc23)cc1F	–	–	–	35.5µM	–	–
CC[C@H](C)[C@@H]1NC(=O)c2cc([N+](=O)[O-])cc(F)c2NCCCC[C@@H](C(N)=O)NC(=O)[C@H](CC(N)=O)NC1=O	–	–	–	–	–	?
O=C(C1CCCO1)N1CCN(C(c2ccccc2)c2ccccc2)CC1 (stereo not given)	–	–	–	–	–	8.9µM
O=C(NC(=S)NCC1CCCO1)c1ccccc1Br (stereo not given)	–	–	–	–	–	–
CS(=O)(=O)c1ccc2nc(NC(=O)CN3CCN(Cc4ccccc4)CC3)sc2c1	–	–	–	?	–	13µM
COc1ccc(Cl)cc1CNCCSc1nnnn1C	·	–	–	–	–	–
O=c1c2ccccc2nc(COc2ccccc2)n1/N=C/c1ccc(O)c(O)c1	–	–	–	?	45µM	3.2µM
CCOc1ccc2c(c1)C(NC(C)=O)C(=O)N2CCN1CCOCC1 (stereo not given)	?	·	–	14µM	10µM	16µM
Cc1nc2c(C(=O)NCCc3ccccc3Cl)c[nH]n2c(=O)c1Cl	–	–	–	–	–	50µM
COc1ccc2c(c1)c(=O)c(C(=O)c1ccc(F)cc1)cn2CC(=O)Nc1ccc2c(c1)OCO2	·	–	–	–	–	–
SMILES	Sfp PPTase inh	TDP1 block	HP1b chromo inh	JMJD2A Tudor inh	BAZ2B block	G9a block
Cc1cccc(N(C)C(=O)CCS(=O)(=O)c2cc3c(cc2Cl)NC(=O)CO3)c1	–	·	–	–	–	?
C=CCSc1nc2c(c(=O)[nH]c(=O)n2C)n1CC	14µM	–	?	–	–	?
CCCC(=O)NCC1(N(C)C)CCCCC1	·	–	–	–	–	–
O=C1c2ccccc2C(=O)N1c1noc2ccccc12	·	–	·	–	·	·
Cc1cc(N(CCO)CCO)ccc1N=Nc1cc(F)ccc1F	–	–	?	22µM	22µM	14µM
COC(=O)C(=O)/C=C(\O)c1ccc(C)cc1	?	–	–	79µM	?	2µM
c1cc(CNCCNCc2ccncc2)ccn1	·	·	–	–	·	·
COc1cc2c(O)cc(C(=O)O)c(-c3cc(OC)c(OC)c(OC)c3)c2cc1OC	·	·	–	–	·	·
Cc1nnc(N/N=C/c2cc(C)n(-c3ccc(F)cc3)c2C)n1N	44.7µM	–	–	–	50.1µM	?
COc1ccc2nc(SCC(=O)NC3CCCCC3C)[nH]c2c1 (stereo not given)	·	–	–	–	–	–[12.7 µM]
Nc1c(S(=O)(=O)O)cc(NC(=O)c2ccccc2)c2c1C(=O)c1ccccc1C2=O	?	·	?	2.51µM	3.55µM	?
CS(=O)(=O)c1ccc(Cl)c(NC(=O)Cc2c(F)cccc2Cl)c1	–	–	–	–	–	–
Cc1ccc(-n2cccc2/C=C2\C(=N)N3N=C(c4ccco4)SC3=NC2=O)cc1	–	56µM	–	?	35µM	10µM
CC1=C(C(=O)OC2CCCCCC2)C(c2c(F)cccc2Cl)CC(=O)N1 (stereo not given)	·	–[12.3 µM]	–	–	–	–
Cc1ccc(NCC(=O)N/N=C/c2cc(O)ccc2[N+](=O)[O-])cc1	–	–	–	–	?	50.1µM
COC(=O)c1sc(NC(=O)c2ccc([N+](=O)[O-])o2)c(C#N)c1C	25µM	–	?	?	?	13µM
COc1ccc(/C=C(\C#N)C(=O)c2c(C)[nH]c3ccccc23)cc1OC	–	–	–	?	?	?
Cc1ccc(S(=O)(=O)N2CCN(C(=O)Cn3nc(C(=O)O)c4ccccc4c3=O)CC2)cc1	–	–	–	–	–	–
COC(=O)c1c(-c2cccs2)csc1NC(=O)c1ccc(Cl)cc1	·	–	–	–	–	2.2µM
COc1cc(OC)c(/C=N/NC(=O)c2ccncc2)c(OC)c1	–	–	–	4µM	–	–
CCOC(=O)c1c(NC(=O)Cc2cccs2)sc(C)c1C	20µM	–	–	–	–	–[12.7 µM]
Cc1ccc(/C=N/N2CCN(Cc3ccc(C)cc3)CC2)cc1	–	–	–	?	35.5µM	?
Cn1c(CNc2nc(-c3ccccc3)cs2)nnc1SCC(=O)OC1CCCCC1	–	–	?	–	?	?
O=C(CSCc1nc2cccnc2n1C1CCCCC1)NCc1cccc(Br)c1	·	–	–	–	–	–
COc1ccc(N2CCN(C(=O)c3ccc4c(c3)[nH]c(=S)n3c5ccccc5nc43)CC2)cc1	–	–	·	·	?	13µM
SMILES	Sfp PPTase inh	TDP1 block	HP1b chromo inh	JMJD2A Tudor inh	BAZ2B block	G9a block
CC1CCCN(C(=O)CN(C)S(=O)(=O)c2ccc3c(c2)c(=O)n(C)c(=O)n3C)C1 (stereo not given)	–	–	–	–	–	–[0.0925 µM]
COc1ccc(/C=C(\C#N)C(=O)NCCc2ccccc2)cc1OCc1ccccc1	–	–	–	–	–	1µM
O=C(COC(=O)c1cc(-c2ccncc2)nc2ccccc12)Nc1ccc2c(c1)OCO2	–	–	·	·	–	–
CN1c2ccc([N+](=O)[O-])cc2N(C)C1(C)c1ccccc1 (stereo not given)	?	–	10µM	10µM	8.91µM	·
CC(C)=CCC/C(C)=C/CO/N=C1/C[C@@H](O)[C@@H](O)[C@@H]2[C@@H]3C(=O)N(Cc4ccc5c(c4)OCO5)C(=O)[C@H]3CC[C@H]12	–	–[21 µM]	·	·	·	·
Cc1ccc(NC(=O)COC(=O)COc2ccc(Cl)cc2C)c([N+](=O)[O-])c1	–	–	–	?	?	28.2µM
Cc1ccc(-c2noc(CN3CCN(C(c4ccccc4)c4ccccc4)CC3)n2)cc1	–	–	–	–	–	–
